Each structure is given as a SMILES string. Among all 340,000 compounds or so, about 2,100 (0.62%) were called active. Only a sample is shown. Results with a measured potency or affinity are listed apart. Values without a mark were called inactive.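 How the source made its calls: active means first-screen hits whose inhibition reached a set limit at any dose in the follow-up dose series; inconclusive means inhibition above the set first-screen limit but never retested; inactive means the rest.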

Sequence of Rac GTPase-activating protein 1 (Homo sapiens) (Q9H0H5 whole entry, looked up): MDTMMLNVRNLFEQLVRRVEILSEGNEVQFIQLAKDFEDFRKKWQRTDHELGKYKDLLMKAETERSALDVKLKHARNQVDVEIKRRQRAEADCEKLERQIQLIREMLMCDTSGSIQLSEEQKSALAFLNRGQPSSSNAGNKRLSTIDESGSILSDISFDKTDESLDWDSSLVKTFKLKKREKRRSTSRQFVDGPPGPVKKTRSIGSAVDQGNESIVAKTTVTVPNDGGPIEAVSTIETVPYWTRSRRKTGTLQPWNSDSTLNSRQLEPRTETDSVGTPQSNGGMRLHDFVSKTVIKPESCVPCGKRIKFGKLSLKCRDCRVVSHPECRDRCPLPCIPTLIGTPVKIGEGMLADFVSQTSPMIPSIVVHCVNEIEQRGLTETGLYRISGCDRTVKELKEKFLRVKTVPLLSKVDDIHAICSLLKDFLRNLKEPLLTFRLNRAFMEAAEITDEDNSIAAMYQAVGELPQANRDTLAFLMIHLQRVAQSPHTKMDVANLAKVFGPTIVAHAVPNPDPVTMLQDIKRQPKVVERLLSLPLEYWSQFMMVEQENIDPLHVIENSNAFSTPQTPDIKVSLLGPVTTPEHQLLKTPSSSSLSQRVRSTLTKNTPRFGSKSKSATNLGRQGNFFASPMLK

The test has as its target Rac GTPase-activating protein 1 (Homo sapiens) (UniProt Q9H0H5). Kind of test: MgcRacGAP GTPase-activating activity inhibitors, confirmation, biochemical, ADP Hunter fluorescence, primary and confirmatory (AID 624330).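 Further: fluorescence reports GDP produced by GAP-driven GTP hydrolysis.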 The following applies: MgcRacGAP-stimulated Rac1 GTP hydrolysis, at 30 µM, hits give high values, GST-tagged Rac1 F28L mutant substrate.
On to `Cc1cc(C)c(NC(=O)CN(C)C(=O)CCN2C(=O)C3CCCCC3C2=O)c(C)c1` (stereo unspecified), for which the inhibition was 11.4%.

In the case of `Cn1c(SCC(=O)NCC2CCCO2)nnc1-c1cccc(NC(=O)c2ccccc2F)c1` (stereo unspecified), the inhibition is 2.1%.

For `COCCCNC(=O)COc1ccc(S(=O)(=O)Nc2ccccc2)cc1`, the inhibition is 5.23%.

On to `NC(=O)CC12CC3CC(C1)CC(CC(N)=O)(C3)C2`, for which the inhibition was -1.41%.

`NCC12CC3CC(CC(O)(C3)C1)C2`: the inhibition is 9.89%.

For the compound `COCC(C)NCc1cccc2ccccc12` (stereo unspecified), the inhibition is 26.8%.

In the case of `COCC(C)NCc1ccc(C)cc1C` (stereo unspecified), the inhibition was 16.8%.

For the compound `CCOc1ccccc1N1CC(C(=O)Nc2cc(Cl)ccc2C)CC1=O` (stereo unspecified), the inhibition was -1.6%.

Consider `Cc1ccc(Cl)cc1N1CCN(C(=O)CN(C2CCCCC2)S(C)(=O)=O)CC1`, for which the inhibition was 1.2%.

Consider `O=C(Nc1ccccc1Cl)C1CCN(S(=O)(=O)c2cccc3nonc23)CC1`, for which the inhibition was -1.65%.

In the case of `CCN(CC)c1ccc(CNc2ccc3c(c2)ncn3C(C)(C)C)cc1`, the inhibition was 6.25%.

Turning to `CCOc1cc(/C=N\Nc2nc(-c3ccc(C)cc3)c(NC(C)=O)s2)ccc1O`, the inhibition is 8.08%.

On to `CCOc1ccc(/C=N/Nc2nc(=O)[nH]nc2C)cc1OC`, for which the inhibition is 7.43%.

For `CCOc1cc(/C=N/Nc2cc(C)nc(-n3nc(C)cc3C)n2)ccc1O`, the inhibition is 11.4%.

In the case of `CCOc1cc(/C=N/Nc2nncc(-c3ccccc3)n2)ccc1O`, the inhibition is 13.6%.

Turning to `C[C@H](CO)N1C[C@H](C)[C@@H](CN(C)C(=O)Nc2ccc(C(F)(F)F)cc2)Oc2ccc(NS(=O)(=O)c3cccs3)cc2C1=O`, the inhibition was 6.16%.

Take `CC(C)NC(=O)CCCc1cn(C)c2ccccc12`: the inhibition was 3.62%.

With `COCCNC(=O)c1onc(CSc2ccccc2)c1C(=O)O`, the inhibition was 7.12%.

Turning to `CC(C)CN(C(=O)COC(=O)/C=C/c1ccc(Cl)c(Cl)c1)c1c(N)n(Cc2ccccc2)c(=O)[nH]c1=O`, the inhibition is 10.7%.

As to `COc1ccc(/C=C/C(=O)OCC(=O)NCc2ccccc2)cc1OC`, the inhibition was -1.57%.

For `COc1cc(/C=C/C(=O)O)ccc1O`, the inhibition is 22.1%.

Turning to `COC(=O)c1ccc(CNC(=O)COC(=O)/C=C/c2cc(OC)c(OC)c(OC)c2)cc1`, the inhibition is -11.7%.

Turning to `COc1cc(/C=C/C(=O)OCC(=O)NCc2ccccc2OC)ccc1O`, the inhibition was -4.08%.

Take `COc1cc(/C=C/C(=O)OCC(=O)N(C)Cc2ccccc2)cc(OC)c1OC`: the inhibition was 5.49%.

Take `CCN(C(=O)COC(=O)/C=C/c1ccc(OC)c(OC)c1)c1c(N)n(Cc2ccccc2)c(=O)[nH]c1=O`: the inhibition was 4.28%.

Consider `COC(=O)c1ccc(CNC(=O)COC(=O)/C=C/c2ccc(OC)c(OC)c2)cc1`, for which the inhibition was 1.48%.

For the origin of these results see PubChem BioAssay AID624330 (Southern Research Specialized Biocontainment Screening …, 2012).
